Laboratory results from PubChem BioAssay (NCATS).
Inconclusive results are not listed. The source made the active and inactive calls. Unless noted, the call rests on the fitted dose curve; in most records, active means well fitted curve in the direction sought with a large enough effect; inconclusive means small, poorly fitted or top-dose-only effect, or another doubt; inactive means no such curve, though single readings can be large; an effect the other way counts as inactive or inconclusive.

How the values were obtained:
[1] = biological target: Cytochrome P450 2C9 (Homo sapiens) (UniProt P11712); assay: Cytochrome P450 family 2 subfamily C member 9 (CYP2C9) small molecule antagonists: luciferase biochemical (cell-free) qHTS assay (AID 1645842; active means well fitted curve in the direction sought with a large enough effect in the repeat runs; an effect the other way counts as inactive or inconclusive; further: nearly all actives have a fitted effect of over 55% in size; further: potency means the concentration at half of the fitted maximal effect; on activity change, negative = inhibition: on the % scale 0 is the no-effect control and ±100 the full control effect)
Chain of Cytochrome P450 2C9 (Homo sapiens) (P11712 whole entry, looked up): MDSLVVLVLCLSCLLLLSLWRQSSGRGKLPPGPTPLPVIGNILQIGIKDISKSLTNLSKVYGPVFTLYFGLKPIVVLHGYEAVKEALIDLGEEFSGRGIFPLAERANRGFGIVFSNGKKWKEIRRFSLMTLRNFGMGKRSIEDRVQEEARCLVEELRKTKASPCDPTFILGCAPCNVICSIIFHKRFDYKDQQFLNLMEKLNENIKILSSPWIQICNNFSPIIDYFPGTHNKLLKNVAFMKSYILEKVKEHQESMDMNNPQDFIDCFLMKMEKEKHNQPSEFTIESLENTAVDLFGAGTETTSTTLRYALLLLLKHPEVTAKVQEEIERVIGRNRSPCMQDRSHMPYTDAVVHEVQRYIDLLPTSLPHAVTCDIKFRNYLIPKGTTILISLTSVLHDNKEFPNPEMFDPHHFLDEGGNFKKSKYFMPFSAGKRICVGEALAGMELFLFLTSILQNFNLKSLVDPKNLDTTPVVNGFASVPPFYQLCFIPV
Outline: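 P450-Glo CYP2C9 system: proluciferin substrate with enzyme in mix containing 0.4% BSA, 10 min at room temperature, then NADPH regeneration solution added and incubated 1 h at 37C. Detection reagent stopped reaction; luminescence read after 20 min as RLU.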

[2] = Primary qHTS for inhibitors of nuclear receptor binding SET domain protein 2 (NSD2) in an isogenic RCH-ACV NSD2 p.E1099K mutant (9B) (AID 1645876); further: nearly all actives have a fitted effect of over 70% in size; further: potency means the concentration at half of the fitted maximal effect
[3] = Primary qHTS for inhibitors of nuclear receptor binding SET domain protein 2 (NSD2) in an RCH-ACV wild type WT cells (2C) (AID 1645877); further: nearly all actives have a fitted effect of over 70% in size; further: potency means the concentration at half of the fitted maximal effect
[4] = NCATS anti-infectives library activity on HEK293 viability as a counter-qHTS vs the C. elegans viability qHTS (AID 1745854);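 further: HEK293 cells exposed to compounds for 24 hr before the viability read; on the % scale 0 is the no-effect control and ±100 the full control effect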
Outline: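 Compound titrations (final up to 41.7 uM) were incubated with HEK293 cells for 24 hr at 37C under 5% CO2. Viable cells were quantified with CellTiter-Glo after 10 min at ambient temperature.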

[5] = NCATS anti-infectives library activity on the primary C. elegans qHTS viability assay (AID 1745855; calls by dose curve; further: potency means the concentration at half of the fitted maximal effect)
Outline: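 Titration-based screen in worms: eggs hatched overnight in M9, L1 larvae fed TOP10 capsules in S medium with compound, incubated 21 °C for 7 days; fluorescent objects gated by size and intensity at days 0, 3 and 7.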

[6] = biological target: Catechol O-methyltransferase (Homo sapiens) (UniProt P21964); assay: Confirmatory Screen for Target Class Profiling of Small Molecule Inhibitors of Methyltransferases (AID 1745852; calls by dose curve; further: potency means the concentration at half of the fitted maximal effect; on activity change, negative = inhibition: on the % scale 0 is the no-effect control and ±100 the full control effect); details: MTase-Glo luminescence, SAH detection, recombinant enzyme; measured here: COMT max response; stronger effect = lower value
Chain of Catechol O-methyltransferase (Homo sapiens) (P21964 whole entry, looked up): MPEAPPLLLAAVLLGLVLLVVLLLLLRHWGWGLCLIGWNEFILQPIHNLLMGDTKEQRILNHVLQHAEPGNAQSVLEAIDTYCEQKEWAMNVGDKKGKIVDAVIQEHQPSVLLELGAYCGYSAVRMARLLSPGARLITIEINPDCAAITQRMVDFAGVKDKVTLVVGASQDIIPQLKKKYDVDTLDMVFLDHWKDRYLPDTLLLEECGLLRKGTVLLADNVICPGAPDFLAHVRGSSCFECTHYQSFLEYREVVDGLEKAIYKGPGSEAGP

[7] = biological target: Guanidinoacetate N-methyltransferase (Homo sapiens) (UniProt Q14353); assay: as above; details: activity change, negative = inhibition: at 57.3 µM (top of the series) unless noted
[8] = biological target: Nicotinamide N-methyltransferase (Homo sapiens) (UniProt P40261); assay: as above; details: MTase-Glo luminescence, SAH detection, recombinant enzyme; measured here: NNMT max response; stronger effect = lower value
Chain of Nicotinamide N-methyltransferase (Homo sapiens) (P40261 whole entry, looked up): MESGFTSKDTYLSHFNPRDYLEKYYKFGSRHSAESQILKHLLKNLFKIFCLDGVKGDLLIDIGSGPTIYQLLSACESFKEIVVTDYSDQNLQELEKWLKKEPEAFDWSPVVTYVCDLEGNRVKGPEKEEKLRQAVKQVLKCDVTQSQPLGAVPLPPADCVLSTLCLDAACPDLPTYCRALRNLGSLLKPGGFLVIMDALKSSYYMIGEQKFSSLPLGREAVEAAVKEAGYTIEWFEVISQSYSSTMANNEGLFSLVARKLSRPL

[9] = biological target: Phenylethanolamine N-methyltransferase (Homo sapiens) (UniProt P11086); assay: as above; details: MTase-Glo luminescence, SAH detection, recombinant enzyme; measured here: PNMT max response; stronger effect = lower value
Chain of Phenylethanolamine N-methyltransferase (Homo sapiens) (P11086 whole entry, looked up): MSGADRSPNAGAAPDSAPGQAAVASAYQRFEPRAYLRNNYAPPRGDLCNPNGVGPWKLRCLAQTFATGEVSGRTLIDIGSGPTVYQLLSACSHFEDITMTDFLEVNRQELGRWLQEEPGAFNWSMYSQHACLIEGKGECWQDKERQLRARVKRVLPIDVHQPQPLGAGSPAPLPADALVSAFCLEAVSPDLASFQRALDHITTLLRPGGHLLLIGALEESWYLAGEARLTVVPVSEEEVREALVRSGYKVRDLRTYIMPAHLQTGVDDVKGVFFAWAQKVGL

Q: With CCCN1CCC=C(c2cc(-c3ccc(C)cc3)no2)C1 as the compound, how does the Potency [1] read?
A: inactive

Q: And the Potency [2]?
A: inactive

Q: And the Potency [3]?
A: inactive

Q: And the outcome [4]?
A: inactive

Q: What about the Potency [5] of the same compound?
A: 6.48 µM (active)

Q: What does the source list for N#Cc1cnc2c(Cl)cc(NCc3cn(CCN4CCCCCC4)nn3)cc2c1Nc1ccc(F)c(Cl)c1?
A: Potency [1]: 3.38 µM (active); Potency [2]: 20.5 µM (active); Potency [3]: 11.5 µM (active); activity [6]: -24.8%; Potency [7]: 15.2 µM (active); activity [8]: -26.2%; activity [9]: -36.9%

Q: What does the source list for COC1CCN(C(=O)c2cc(Cc3n[nH]c(=O)c4ccccc34)ccc2F)CC1?
A: Potency [1]: 23.9 µM (active); Potency [2]: 13.2 µM (active); Potency [3]: 8.33 µM (active); outcome [4]: inactive

Q: With COc1ccccc1N1CCN(c2ncnc3n[nH]c(Br)c23)CC1 as the compound, how does the Potency [1] read?
A: 7.56 µM (active)

Q: And the Potency [2]?
A: 23 µM (active)

Q: What about the Potency [3] of the same compound?
A: 16.3 µM (active)

Q: What about the activity [6] of the same compound?
A: -8.96%

Q: What about the activity change, negative = inhibition [7] of the same compound?
A: -0.635%

Q: And the activity [8]?
A: -42.7%

Q: And the activity [9]?
A: -19.8%
